What was measured:
Assay in all cases: DAPPL (digital affinity profiling via proximity ligation, sequencing); 10 mM Tris-HCl pH 7.5, 50 mM NaCl, 1 mM DTT, 4% glycerol, room temperature, 30 min; GST-TFs on glutathione beads, 16-mer random dsDNA library, 0.1% formaldehyde crosslink after washing; high values mean tight binding
FLI1 = target: T1, FLI1 (Homo sapiens, UniProt Q01543 1-452); settings: protein: recombinant; tags: N-terminal GST; dsDNA, one strand shown
T1 sequence: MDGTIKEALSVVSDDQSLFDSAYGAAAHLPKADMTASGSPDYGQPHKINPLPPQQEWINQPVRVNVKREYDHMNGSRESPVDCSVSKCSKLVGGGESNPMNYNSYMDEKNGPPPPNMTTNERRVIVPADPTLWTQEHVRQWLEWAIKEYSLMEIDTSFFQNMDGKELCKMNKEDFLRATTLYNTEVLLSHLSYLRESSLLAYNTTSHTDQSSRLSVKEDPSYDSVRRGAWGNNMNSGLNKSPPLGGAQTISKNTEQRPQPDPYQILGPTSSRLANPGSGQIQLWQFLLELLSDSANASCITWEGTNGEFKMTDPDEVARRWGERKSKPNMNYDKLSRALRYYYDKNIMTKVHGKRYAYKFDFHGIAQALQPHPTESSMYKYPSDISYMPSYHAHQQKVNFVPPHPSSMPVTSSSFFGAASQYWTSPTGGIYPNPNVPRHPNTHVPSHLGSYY
How it was run: (§1)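 Beads coated with glutathione captured GST-fused human transcription factors that had been expressed in yeast, and the factors were then given DNA barcodes and pooled with a tag-only sample. The pools were incubated with 200 nmole of a random double-stranded 16-mer DNA library in Tris/NaCl/DTT/glycerol buffer for 30 min at room temperature, washed, crosslinked with 0.1% formaldehyde and proximity-ligated with BsaI/T4 ligase at 37 °C for 1 h. PCR amplification and Illumina NextSeq500 sequencing came last. Binding signal is each hexamer's read frequency for a factor divided by its frequency for the tag-only sample.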

ELK1 = target: T2, ELK1 (Homo sapiens, UniProt P19419 1-428); settings: protein: recombinant; tags: N-terminal GST; dsDNA, one strand shown
T2 sequence: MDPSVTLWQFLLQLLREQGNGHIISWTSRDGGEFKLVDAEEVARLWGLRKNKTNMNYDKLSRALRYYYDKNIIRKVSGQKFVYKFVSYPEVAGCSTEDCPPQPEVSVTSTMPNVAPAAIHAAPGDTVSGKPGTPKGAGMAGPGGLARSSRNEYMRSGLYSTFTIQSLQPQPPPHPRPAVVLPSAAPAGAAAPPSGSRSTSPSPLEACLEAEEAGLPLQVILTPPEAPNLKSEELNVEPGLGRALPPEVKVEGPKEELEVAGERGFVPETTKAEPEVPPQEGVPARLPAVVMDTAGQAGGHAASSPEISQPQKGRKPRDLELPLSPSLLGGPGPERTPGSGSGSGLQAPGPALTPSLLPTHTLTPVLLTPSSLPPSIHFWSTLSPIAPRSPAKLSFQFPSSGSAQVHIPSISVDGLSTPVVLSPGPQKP
How it was run: as §1

GABPA = target: T3, GABPA (Homo sapiens, UniProt Q06546 1-454); settings: protein: recombinant; tags: N-terminal GST; dsDNA, one strand shown
T3 sequence: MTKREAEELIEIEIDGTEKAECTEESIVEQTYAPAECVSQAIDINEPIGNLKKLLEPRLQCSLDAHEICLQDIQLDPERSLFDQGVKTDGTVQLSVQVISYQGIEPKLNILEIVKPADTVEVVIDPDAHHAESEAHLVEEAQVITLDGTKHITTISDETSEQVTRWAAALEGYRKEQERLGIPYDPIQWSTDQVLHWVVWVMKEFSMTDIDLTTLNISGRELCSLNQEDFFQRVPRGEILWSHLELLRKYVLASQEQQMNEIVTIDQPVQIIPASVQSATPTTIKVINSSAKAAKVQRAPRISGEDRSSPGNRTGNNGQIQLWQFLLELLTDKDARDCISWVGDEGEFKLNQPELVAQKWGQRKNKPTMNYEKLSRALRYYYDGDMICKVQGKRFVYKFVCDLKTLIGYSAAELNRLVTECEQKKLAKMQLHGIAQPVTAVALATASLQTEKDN
How it was run: as §1

ERG = target: T4, ERG (Homo sapiens, UniProt P11308 1-479); settings: protein: recombinant; tags: N-terminal GST; dsDNA, one strand shown
T4 sequence: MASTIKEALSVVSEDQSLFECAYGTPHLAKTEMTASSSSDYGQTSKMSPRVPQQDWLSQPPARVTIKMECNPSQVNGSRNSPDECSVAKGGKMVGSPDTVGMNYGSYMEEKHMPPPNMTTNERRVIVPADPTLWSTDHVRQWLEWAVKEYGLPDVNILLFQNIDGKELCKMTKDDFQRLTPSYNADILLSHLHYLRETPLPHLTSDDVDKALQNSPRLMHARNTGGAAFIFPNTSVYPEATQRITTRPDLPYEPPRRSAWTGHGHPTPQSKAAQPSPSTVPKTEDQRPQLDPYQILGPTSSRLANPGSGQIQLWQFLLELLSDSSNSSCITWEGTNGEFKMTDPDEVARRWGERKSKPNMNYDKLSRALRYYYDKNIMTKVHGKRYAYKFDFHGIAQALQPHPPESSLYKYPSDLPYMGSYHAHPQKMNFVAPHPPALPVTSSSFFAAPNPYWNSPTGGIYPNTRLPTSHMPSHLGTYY
How it was run: as §1

ELF1 = ELF1 (Homo sapiens, UniProt P32519 1-619); settings: protein: recombinant; tags: N-terminal GST; dsDNA, one strand shown
How it was run: as §1

EHF = target: T5, EHF (Homo sapiens, UniProt Q9NZC4 1-300); settings: protein: recombinant; tags: N-terminal GST; dsDNA, one strand shown
T5 sequence: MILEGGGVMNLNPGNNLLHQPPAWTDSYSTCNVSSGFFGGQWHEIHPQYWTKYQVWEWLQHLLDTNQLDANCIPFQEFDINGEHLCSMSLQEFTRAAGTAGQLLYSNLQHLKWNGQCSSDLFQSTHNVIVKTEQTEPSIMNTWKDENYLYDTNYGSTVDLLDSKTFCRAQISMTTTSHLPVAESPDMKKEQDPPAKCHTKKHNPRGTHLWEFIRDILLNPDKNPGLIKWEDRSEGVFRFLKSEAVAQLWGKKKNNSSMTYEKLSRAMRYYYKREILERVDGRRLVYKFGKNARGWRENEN
How it was run: as §1

SPI1 = SPI1 (Homo sapiens, UniProt P17947 1-270); settings: protein: recombinant; tags: N-terminal GST; dsDNA, one strand shown
How it was run: as §1

SPIB = SPIB (Homo sapiens, UniProt Q01892 1-262); settings: protein: recombinant; tags: N-terminal GST; dsDNA, one strand shown
How it was run: as §1

ELK3 = target: T6, ELK3 (Homo sapiens, UniProt P41970 1-407); settings: protein: recombinant; tags: N-terminal GST; dsDNA, one strand shown
T6 sequence: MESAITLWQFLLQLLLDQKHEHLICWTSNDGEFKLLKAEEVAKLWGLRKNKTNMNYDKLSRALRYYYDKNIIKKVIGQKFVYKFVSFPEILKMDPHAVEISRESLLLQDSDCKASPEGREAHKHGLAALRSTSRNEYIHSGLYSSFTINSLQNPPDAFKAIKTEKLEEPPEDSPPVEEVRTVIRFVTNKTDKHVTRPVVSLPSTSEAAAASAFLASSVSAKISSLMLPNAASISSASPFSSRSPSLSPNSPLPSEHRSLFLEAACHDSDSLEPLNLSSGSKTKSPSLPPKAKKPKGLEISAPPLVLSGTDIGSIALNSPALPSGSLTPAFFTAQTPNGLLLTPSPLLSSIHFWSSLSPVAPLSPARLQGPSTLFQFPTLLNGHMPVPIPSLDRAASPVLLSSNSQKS
How it was run: as §1

FEV = target: T7, FEV (Homo sapiens, UniProt Q99581 1-238); settings: protein: recombinant; tags: N-terminal GST; dsDNA, one strand shown
T7 sequence: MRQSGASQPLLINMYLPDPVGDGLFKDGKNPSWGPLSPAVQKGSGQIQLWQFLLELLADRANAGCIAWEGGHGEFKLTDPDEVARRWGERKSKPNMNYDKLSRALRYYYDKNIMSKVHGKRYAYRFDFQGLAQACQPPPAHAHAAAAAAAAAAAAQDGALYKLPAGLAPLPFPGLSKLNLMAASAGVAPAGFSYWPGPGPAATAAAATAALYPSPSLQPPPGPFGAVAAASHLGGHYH
How it was run: as §1

ETV5 = ETV5 (Homo sapiens, UniProt P41161 1-510); settings: protein: recombinant; tags: N-terminal GST; dsDNA, one strand shown
How it was run: as §1

HSF1 = HSF1 (Homo sapiens, UniProt Q00613 1-529); settings: protein: recombinant; tags: N-terminal GST; chain copies: 3; dsDNA, one strand shown
How it was run: as §1

SPIC = target: T8, SPIC (Homo sapiens, UniProt Q8N5J4 1-248); settings: protein: recombinant; tags: N-terminal GST; dsDNA, one strand shown
T8 sequence: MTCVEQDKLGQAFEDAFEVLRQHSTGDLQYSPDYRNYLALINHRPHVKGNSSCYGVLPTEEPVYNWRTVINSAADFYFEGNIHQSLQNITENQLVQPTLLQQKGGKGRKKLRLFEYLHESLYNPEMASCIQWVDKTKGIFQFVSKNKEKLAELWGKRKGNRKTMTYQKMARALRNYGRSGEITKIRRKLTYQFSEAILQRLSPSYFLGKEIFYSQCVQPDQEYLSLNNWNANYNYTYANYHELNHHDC
How it was run: as §1

ELF4 = ELF4 (Homo sapiens, UniProt Q99607 1-663); settings: protein: recombinant; tags: N-terminal GST; dsDNA, one strand shown
How it was run: as §1

ELK4 = target: T9, ELK4 (Homo sapiens, UniProt P28324-2 1-405); settings: protein: recombinant; tags: N-terminal GST; dsDNA, one strand shown
T9 sequence: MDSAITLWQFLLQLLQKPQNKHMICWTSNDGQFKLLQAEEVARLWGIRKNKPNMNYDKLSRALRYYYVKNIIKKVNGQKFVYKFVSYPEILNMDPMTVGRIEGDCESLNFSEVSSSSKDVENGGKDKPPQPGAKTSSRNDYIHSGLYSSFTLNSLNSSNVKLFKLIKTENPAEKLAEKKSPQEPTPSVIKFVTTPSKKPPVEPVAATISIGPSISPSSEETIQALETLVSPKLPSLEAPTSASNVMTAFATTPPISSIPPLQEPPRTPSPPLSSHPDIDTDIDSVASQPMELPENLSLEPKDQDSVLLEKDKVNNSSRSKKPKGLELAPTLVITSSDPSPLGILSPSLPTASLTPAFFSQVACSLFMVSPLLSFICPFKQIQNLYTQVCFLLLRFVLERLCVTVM
How it was run: as §1

ETV2 = target: T10, ETV2 (Homo sapiens, UniProt O00321 1-342); settings: protein: recombinant; tags: N-terminal GST; dsDNA, one strand shown
T10 sequence: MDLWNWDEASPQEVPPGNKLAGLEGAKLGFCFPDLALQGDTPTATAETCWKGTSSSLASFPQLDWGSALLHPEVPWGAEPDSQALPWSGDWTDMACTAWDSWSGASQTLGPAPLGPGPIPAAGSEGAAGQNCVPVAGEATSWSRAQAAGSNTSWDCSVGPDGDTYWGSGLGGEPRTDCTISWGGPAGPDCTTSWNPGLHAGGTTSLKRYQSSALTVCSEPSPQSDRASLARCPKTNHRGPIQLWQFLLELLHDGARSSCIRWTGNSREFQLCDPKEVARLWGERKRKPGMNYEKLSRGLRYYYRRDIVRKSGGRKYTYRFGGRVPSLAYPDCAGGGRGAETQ
How it was run: as §1

ELF3 = target: T11, ELF3 (Homo sapiens, UniProt P78545 1-371); settings: protein: recombinant; tags: N-terminal GST; dsDNA, one strand shown
T11 sequence: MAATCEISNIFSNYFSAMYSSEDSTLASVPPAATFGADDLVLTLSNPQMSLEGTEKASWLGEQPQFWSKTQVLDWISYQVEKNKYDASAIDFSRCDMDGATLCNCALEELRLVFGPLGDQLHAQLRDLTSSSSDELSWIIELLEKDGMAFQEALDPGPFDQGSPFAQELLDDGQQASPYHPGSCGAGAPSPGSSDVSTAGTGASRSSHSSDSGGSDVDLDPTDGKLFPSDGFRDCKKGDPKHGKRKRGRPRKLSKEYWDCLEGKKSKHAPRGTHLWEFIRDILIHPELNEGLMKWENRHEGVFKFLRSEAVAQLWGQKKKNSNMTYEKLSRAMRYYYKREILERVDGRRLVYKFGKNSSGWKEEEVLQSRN
How it was run: as §1

CRX = CRX (Homo sapiens, UniProt O43186 1-299); settings: protein: recombinant; tags: N-terminal GST; dsDNA, one strand shown
How it was run: as §1

ETV1 = ETV1 (Homo sapiens, UniProt P50549 1-477); settings: protein: recombinant; tags: N-terminal GST; dsDNA, one strand shown
How it was run: as §1

Chain of SPIB (Q01892 whole entry): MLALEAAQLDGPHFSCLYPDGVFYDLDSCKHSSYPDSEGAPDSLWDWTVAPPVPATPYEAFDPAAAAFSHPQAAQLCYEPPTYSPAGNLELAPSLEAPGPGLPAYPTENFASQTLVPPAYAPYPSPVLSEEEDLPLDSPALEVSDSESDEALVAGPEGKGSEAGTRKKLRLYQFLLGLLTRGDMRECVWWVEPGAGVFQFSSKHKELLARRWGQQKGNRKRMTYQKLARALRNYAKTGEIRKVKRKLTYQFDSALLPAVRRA
Chain of ETV5 (P41161 whole entry): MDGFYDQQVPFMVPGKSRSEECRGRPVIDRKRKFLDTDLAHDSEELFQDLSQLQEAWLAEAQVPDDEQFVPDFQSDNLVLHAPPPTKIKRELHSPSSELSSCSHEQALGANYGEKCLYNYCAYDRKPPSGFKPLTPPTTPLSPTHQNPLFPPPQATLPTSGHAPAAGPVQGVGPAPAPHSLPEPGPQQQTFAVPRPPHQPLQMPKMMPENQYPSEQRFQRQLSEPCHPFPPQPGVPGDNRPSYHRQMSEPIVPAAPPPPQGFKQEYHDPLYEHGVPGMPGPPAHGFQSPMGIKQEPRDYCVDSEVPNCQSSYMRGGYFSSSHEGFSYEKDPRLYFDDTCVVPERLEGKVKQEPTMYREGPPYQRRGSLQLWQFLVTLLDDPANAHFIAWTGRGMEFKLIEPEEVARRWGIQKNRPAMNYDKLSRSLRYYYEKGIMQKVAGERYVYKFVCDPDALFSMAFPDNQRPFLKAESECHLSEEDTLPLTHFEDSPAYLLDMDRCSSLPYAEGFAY
Chain of ELF1 (P32519 whole entry): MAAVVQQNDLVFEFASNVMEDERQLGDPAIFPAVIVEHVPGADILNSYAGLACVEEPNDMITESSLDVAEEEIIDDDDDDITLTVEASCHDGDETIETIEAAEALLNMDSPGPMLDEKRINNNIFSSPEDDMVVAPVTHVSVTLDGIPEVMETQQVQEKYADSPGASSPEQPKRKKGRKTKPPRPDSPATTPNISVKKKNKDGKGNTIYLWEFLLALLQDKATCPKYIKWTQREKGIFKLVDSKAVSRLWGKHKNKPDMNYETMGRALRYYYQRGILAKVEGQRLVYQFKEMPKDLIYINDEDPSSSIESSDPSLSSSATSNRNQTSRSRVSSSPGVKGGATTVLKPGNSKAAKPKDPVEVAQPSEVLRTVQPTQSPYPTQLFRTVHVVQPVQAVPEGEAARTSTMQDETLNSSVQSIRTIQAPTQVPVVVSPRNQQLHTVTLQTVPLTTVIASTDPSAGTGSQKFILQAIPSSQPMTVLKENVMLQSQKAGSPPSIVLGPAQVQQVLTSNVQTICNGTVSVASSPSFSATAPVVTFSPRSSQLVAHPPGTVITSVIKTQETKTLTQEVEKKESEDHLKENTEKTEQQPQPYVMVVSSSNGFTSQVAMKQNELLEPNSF
Chain of CRX (O43186 whole entry): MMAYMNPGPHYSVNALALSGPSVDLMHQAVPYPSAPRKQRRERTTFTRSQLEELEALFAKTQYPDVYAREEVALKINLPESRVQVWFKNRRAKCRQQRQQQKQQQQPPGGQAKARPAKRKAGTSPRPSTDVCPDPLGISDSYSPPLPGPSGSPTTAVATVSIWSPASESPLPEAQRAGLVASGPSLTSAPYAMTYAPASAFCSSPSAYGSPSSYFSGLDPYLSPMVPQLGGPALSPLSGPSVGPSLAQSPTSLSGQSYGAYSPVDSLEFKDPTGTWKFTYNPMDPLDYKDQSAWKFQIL
Chain of ELF4 (Q99607 whole entry): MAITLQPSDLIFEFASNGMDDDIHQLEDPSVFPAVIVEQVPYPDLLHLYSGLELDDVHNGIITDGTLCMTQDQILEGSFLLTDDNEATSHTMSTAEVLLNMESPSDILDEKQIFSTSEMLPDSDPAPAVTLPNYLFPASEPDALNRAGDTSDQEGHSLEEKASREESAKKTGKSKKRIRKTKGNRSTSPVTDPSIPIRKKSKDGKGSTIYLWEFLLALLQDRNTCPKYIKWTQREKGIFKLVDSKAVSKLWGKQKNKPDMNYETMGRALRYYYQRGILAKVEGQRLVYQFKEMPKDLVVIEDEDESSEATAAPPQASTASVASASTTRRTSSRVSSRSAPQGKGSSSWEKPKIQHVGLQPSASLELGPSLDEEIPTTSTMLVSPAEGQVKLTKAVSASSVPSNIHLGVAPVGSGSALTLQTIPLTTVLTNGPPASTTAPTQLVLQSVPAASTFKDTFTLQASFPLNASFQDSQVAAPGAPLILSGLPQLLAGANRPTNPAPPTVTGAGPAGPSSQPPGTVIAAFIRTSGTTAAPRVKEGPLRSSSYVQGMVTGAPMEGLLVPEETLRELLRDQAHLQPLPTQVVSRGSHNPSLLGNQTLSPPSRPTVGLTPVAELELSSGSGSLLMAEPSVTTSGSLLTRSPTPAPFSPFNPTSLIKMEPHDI
Chain of HSF1 (Q00613 whole entry): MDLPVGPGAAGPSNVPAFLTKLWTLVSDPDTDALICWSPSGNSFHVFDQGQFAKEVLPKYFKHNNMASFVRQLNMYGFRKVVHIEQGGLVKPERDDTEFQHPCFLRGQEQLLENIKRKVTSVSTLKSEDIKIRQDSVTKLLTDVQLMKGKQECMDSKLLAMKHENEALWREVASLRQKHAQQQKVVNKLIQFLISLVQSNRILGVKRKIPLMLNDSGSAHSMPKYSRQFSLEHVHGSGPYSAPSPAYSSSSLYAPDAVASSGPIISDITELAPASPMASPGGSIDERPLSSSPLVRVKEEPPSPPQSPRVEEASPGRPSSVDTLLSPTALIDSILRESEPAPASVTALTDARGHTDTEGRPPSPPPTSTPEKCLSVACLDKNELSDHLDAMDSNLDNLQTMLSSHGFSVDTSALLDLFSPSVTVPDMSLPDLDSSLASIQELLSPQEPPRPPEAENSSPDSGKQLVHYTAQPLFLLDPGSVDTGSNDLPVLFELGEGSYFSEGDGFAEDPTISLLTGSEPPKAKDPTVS
Chain of ETV1 (P50549 whole entry): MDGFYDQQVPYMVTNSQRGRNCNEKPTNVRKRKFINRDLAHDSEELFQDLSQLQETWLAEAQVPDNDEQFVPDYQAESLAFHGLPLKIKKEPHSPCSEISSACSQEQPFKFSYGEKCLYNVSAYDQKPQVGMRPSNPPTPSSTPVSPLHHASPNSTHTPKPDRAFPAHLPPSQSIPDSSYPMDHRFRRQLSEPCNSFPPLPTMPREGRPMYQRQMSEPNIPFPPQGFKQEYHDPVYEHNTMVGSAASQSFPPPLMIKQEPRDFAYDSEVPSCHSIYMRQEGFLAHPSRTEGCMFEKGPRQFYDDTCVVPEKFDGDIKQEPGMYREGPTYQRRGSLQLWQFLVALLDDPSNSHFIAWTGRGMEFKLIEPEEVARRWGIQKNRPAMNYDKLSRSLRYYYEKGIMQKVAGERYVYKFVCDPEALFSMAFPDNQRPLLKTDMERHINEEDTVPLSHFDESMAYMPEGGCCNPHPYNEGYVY

In the case of CTTAAA, the binding signal (FLI1) is reported as 1.12 fold enrichment (6-mer frequency, TF over GST control), the binding signal (ELK1) is reported as 1.14 fold enrichment (6-mer frequency, TF over GST control) and the binding signal (GABPA) is reported as 1.24 fold enrichment (6-mer frequency, TF over GST control). The binding signal (ERG) was 1.16 fold enrichment (6-mer frequency, TF over GST control), the binding signal (ELF1) was 1.22 fold enrichment (6-mer frequency, TF over GST control) and the binding signal (EHF) was 1.2 fold enrichment (6-mer frequency, TF over GST control). For the same sequence, the binding signal (SPI1) was 1.22 fold enrichment (6-mer frequency, TF over GST control), the binding signal (SPIB) was 1.23 fold enrichment (6-mer frequency, TF over GST control) and the binding signal (ELK3) was 1.08 fold enrichment (6-mer frequency, TF over GST control). For the same sequence, the binding signal (FEV) was 1.21 fold enrichment (6-mer frequency, TF over GST control), the binding signal (ETV5) was 1.21 fold enrichment (6-mer frequency, TF over GST control) and the binding signal (HSF1) was 1.65 fold enrichment (6-mer frequency, TF over GST control). The binding signal (SPIC) was 1.21 fold enrichment (6-mer frequency, TF over GST control), the binding signal (ELF4) was 1.12 fold enrichment (6-mer frequency, TF over GST control) and the binding signal (ELK4) was 1.11 fold enrichment (6-mer frequency, TF over GST control). The binding signal (ETV2) was 1.1 fold enrichment (6-mer frequency, TF over GST control), the binding signal (ELF3) was 1.2 fold enrichment (6-mer frequency, TF over GST control) and the binding signal (CRX) was 2.38 fold enrichment (6-mer frequency, TF over GST control). For the same sequence, the binding signal (ETV1) was 1.25 fold enrichment (6-mer frequency, TF over GST control).

Source: paper PMC7862700, “An all-to-all approach to the identification of sequence-specific readers for epigenetic DNA modifications on cytosine”
